# Bioassay records from PubChem.
# Hits are enriched below; roughly 0.32% of the tested compounds scored in any of these assays.
# TcdB GH inh: inhibitors of Clostridioides difficile toxin B glycohydrolase; TcdB glycohydrolase enzymatic assay, plate reader; hit rate 0.24% among 350,000; P18177; AID 652162; inhibition, % at 9.99 µM; in the data active means inhibition above about 10%
# Y pestis TopoI: inhibitors of Yersinia pestis topoisomerase I; Y. pestis Topo-I cleavage product accumulation, plate reader; activity, % at 10 µM; hit rate 0.064% among 360,000; in the data active means activity above about 50%, passing the limit was not always enough; inconclusive means no clear call, values can overlap the other calls
# BioA inh-1: BioA (M. tuberculosis) enzyme inhibition. inhibition, % at 9.99 µM. hit rate 0.096% among 360,000. purified M. tuberculosis BioA enzyme, plate reader; in the data active means inhibition above about 40%; inconclusive means no clear call, values can overlap the other calls
# BioA inh-2: inhibitors of Mycobacterium tuberculosis BioA enzyme; shares compounds with BioA inh-1; purified BioA enzyme, plate reader, dose response; max activity, %; 310 tested, under 10 active; AID 651679;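 further: top concentration of the dilution series was 10 µM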
# Target sequence (P9WQ81 whole entry, looked up): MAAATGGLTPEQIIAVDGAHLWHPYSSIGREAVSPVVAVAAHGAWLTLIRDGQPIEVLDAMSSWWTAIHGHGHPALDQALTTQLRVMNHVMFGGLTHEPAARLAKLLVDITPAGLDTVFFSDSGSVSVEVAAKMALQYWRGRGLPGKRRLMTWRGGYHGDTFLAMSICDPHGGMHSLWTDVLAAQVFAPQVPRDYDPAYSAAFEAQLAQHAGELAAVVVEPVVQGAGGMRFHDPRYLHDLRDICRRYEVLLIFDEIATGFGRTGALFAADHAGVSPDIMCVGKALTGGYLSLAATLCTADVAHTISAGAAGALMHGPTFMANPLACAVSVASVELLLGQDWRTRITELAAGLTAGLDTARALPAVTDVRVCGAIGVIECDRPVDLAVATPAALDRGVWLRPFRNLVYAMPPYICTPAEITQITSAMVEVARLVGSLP
# HepG2 tox 2: HepG2 viability loss. shares compounds with BioA inh-1. HepG2 cytotoxicity, plate reader. max activity, %. 310 tested, under 10 active. AID 651898
# NIH3T3 tox 5: kills NIH3T3 cells. activity change, negative = cytotoxicity, % at 26 µM. 310 tested, under 10 active. shares compounds with BioA inh-1. NIH3T3 cytotoxicity, plate reader
# Hits are given with their value; n = inactive; u = inconclusive; x = not tested or not shown. Unless noted, how the calls were made is not given here.
SMILES,TcdB GH inh,Y pestis TopoI,BioA inh-1,BioA inh-2,HepG2 tox 2,NIH3T3 tox 5
O=C(c1cccc(F)c1)N1CC[C@@H]2[C@H]1c1cc(-c3cccc(F)c3)ccc1N[C@@H]2CO,x,x,73,n,n,n
Cc1ccc(C2=NS(=O)(=O)N(C)C(C(=O)NCc3ccccn3)=C2)cc1,n,n,n,x,x,x
CO[C@@H]1CN(C)C(=O)c2ccc(NS(C)(=O)=O)cc2OC[C@@H](C)N(CCC(F)(F)F)C[C@@H]1C,n,x,n,x,x,x
O=C(N[C@@H]1CC[C@H](CCn2cc(-c3cccnc3)nn2)O[C@@H]1CO)c1ccccc1F,n,x,60,n,n,n
C[C@@H]1CN([C@@H](C)CO)C(=O)c2cc(C3=CCCC3)cnc2O[C@H]1CN(C)Cc1ccc(C(=O)O)cc1,n,x,n,x,x,x
COc1ccc(NC(=O)CN2CCN(c3nc(-c4cccc(OC)c4)cs3)CC2)cc1,x,n,n,x,x,x
O=C(N[C@H]1CC[C@@H](CCn2cc(-c3cccnc3)nn2)O[C@@H]1CO)c1ccccc1F,n,x,55,n,n,n
CC(=O)c1ccc(NC(=O)C2CC(=O)N(Cc3ccccc3)C2)cc1 (stereo not drawn),x,n,74,n,n,n
Cc1ccc(NC(=O)CSc2nc(=O)n(CCCN3CCOCC3)c3c2CCCC3)cc1F,n,n,47,n,n,n
CCCc1nc2ccc(Br)cc2c(=O)n1-c1ccc([N+](=O)[O-])c(C(F)(F)F)c1,x,n,n,x,x,x
CCn1c(C)nc2cc(C(=O)N/N=C/c3ccccc3)ccc21,n,n,x,x,x,x
COC(=O)c1c(C(=O)OC)c(-c2ccc(OC)cc2)n2c1CS(=O)C2 (stereo not drawn),n,n,n,x,x,x
Cc1ccccc1CC1(CO)CCCN(C(=O)c2ccccc2Cl)C1 (stereo not drawn),n,n,x,x,x,x
CC(Oc1ccc2ccc(=O)oc2c1)C(=O)N1CCOCC1 (stereo not drawn),n,n,66,n,n,n
O=C(C1CC1)N1[C@@H]2CN(S(=O)(=O)c3ccccc3)c3ccccc3[C@@H]2[C@@H]1CO,n,x,n,x,x,x
O=C(C[C@@H]1C[C@@H]2c3cc(NC(=O)c4cccnc4)ccc3O[C@@H]2[C@@H](CO)O1)NCCc1ccccc1,n,x,41,n,n,n
C[C@H]1CN([C@@H](C)CO)C(=O)c2cccc(NS(=O)(=O)c3ccccc3)c2O[C@H]1CN(C)Cc1ccccc1,n,x,n,x,x,x
O=C(NC1CCCc2c1cnn2-c1cc(F)cc(F)c1)c1ccc[n+]([O-])c1 (stereo not drawn),n,n,65,n,n,n
O=C(Nc1ccccc1)C1CC(=O)N(Cc2ccccc2)C1 (stereo not drawn),n,n,n,x,x,x
Cc1ccc(NC(=O)c2cc3ccccc3o2)cc1S(=O)(=O)N(C)C,x,n,n,x,x,x
O=C(NCc1cccc(F)c1)[C@@H]1[C@@H](CO)[C@@H]2Cn3c(ccc(-c4ccccc4)c3=O)[C@H]1N2CC1CC1,n,x,n,x,x,x
CC(=O)NC(c1ccccc1)c1cc(Cl)c2cccnc2c1O (stereo not drawn),n,n,n,x,x,x
C[C@@H]1CN([C@H](C)CO)C(=O)CCCn2cc(nn2)CO[C@H]1CN(C)Cc1cccc(C(=O)O)c1,n,x,n,x,x,x
Cc1cc(C(=O)CSc2nncs2)c(C)n1-c1ccc2c(c1)OCO2,x,n,49,n,n,n
CNC(=O)C[C@H]1CC[C@@H]2[C@H](COC[C@@H](O)CN2C(=O)Nc2ccc(Cl)c(Cl)c2)O1,n,x,83,n,n,n
SMILES,TcdB GH inh,Y pestis TopoI,BioA inh-1,BioA inh-2,HepG2 tox 2,NIH3T3 tox 5
O=C(NC1CCN(Cc2ccccc2)CC1)c1cccc(Br)c1,n,n,n,x,x,x
CCc1ccc(NC(=O)CSc2nc(=O)n(CCCN3CCOCC3)c3c2CCCC3)cc1,n,n,n,x,x,x
CCOC(=O)c1ccc2c(c1)nc(SCc1cn3ccsc3n1)n2CC,x,n,53,n,n,n
CN1C(=O)c2cc(NC(=O)Nc3ccccc3F)ccc2OC[C@@H]2O[C@@H](CC(=O)O)CC[C@H]21,x,x,n,x,x,x
CC(=O)C1=CCC(c2ccccc2)N(S(=O)(=O)c2ccccc2)C1 (stereo not drawn),n,x,n,x,x,x
COc1cccc(-c2ccc3n(c2=O)C[C@@H]2[C@@H](CO)[C@H](C(=O)N(C)C)[C@H]3N2CC2CC2)c1,n,x,n,x,x,x
COc1ccc(NC(=O)c2ccc(-n3cncn3)c([N+](=O)[O-])c2)cc1OC,n,n,66,n,n,n
Cc1ccc(S(=O)(=O)N(C)C[C@@H]2OCCCC[C@H](C)Oc3ccc(NC(=O)NC4CCCCC4)cc3C(=O)N([C@H](C)CO)C[C@H]2C)cc1,n,x,n,x,x,x
CC(=O)COc1ccc2c(-c3ccccc3)cc(=O)oc2c1C,n,n,n,x,x,x
